Rows were chosen to be rich in hits. Some 3.4% of all compounds tested hit in one or more screens of this group.
GPR151 activ: human GPR151 activation | Q8TDV0 | PathHunter beta-arrestin GPR151 cells, luminescence | activation, % at 11.2 µM | 650,000 tested, 1% active; in the data active = activation above about 4.9%;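 also: 0% = median of compound wells and 100% = cells with positive control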
FBW7 act: activators of human E3 ligase FBW7. Q969H0. AlphaScreen FBW7–phospho-cyclin E peptide binding, activator screen. normalized activity (activation), % at 26.1 µM. 650,000 tested, 0.13% active; in the data active = normalized activity above about 1.9%;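 also: purified mutant Fbw7 with reduced substrate affinity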
Target sequence (Q969H0 whole entry, looked up): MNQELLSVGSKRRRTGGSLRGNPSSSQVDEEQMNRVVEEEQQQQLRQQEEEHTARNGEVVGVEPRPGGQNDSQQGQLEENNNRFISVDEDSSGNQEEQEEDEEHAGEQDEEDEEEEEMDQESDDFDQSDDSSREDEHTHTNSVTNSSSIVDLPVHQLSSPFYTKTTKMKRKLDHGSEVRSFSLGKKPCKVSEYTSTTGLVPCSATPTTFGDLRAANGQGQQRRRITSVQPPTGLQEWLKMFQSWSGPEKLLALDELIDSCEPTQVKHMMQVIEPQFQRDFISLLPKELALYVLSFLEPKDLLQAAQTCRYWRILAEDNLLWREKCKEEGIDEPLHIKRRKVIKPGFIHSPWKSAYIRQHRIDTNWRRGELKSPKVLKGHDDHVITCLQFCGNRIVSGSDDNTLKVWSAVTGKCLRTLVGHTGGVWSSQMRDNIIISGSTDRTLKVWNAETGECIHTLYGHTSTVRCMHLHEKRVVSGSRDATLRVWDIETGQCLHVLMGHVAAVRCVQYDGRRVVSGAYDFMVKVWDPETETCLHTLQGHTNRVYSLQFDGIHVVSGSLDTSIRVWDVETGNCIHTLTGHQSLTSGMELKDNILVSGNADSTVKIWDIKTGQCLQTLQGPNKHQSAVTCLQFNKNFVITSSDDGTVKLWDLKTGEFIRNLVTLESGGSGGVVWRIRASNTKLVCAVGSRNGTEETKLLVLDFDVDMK
MITF inh: inhibitors of human MITF; O75030; AlphaScreen MITF homodimerization, bead proximity signal; inhibition, % at 2.6 µM; 650,000 tested, 0.91% active; AID 1259374; in the data active = inhibition above about 50%;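 also: 0% = vehicle wells with protein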
TEAD-YAP inh: TEAD-YAP interaction inhibition; HEK-TIYL cells, TEAD-Gal4/YAP UAS-luciferase luminescence; 640,000 tested, 1.4% active; inhibition, % at 9.12 µM; AID 1259422; in the data active = inhibition above about 32%;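 also: 0% = median of test compound wells and 100% = reference inhibitor wells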
An asterisk follows results filed as active; . = no result shown.

SMILES | GPR151 activ | FBW7 act | MITF inh | TEAD-YAP inh
COc1ccc(-c2ncc(C(N)=O)s2)cc1 | -7 | 0 | -6 | 49*
O=C(O)c1ccc2c(c1)C1C=CCC1C(c1cccc([N+](=O)[O-])c1)N2 (stereo not drawn) | 1 | -1 | 83* | 14
COc1ccc(Nc2nccc(NCc3cccc(C(F)(F)F)c3)n2)cn1 | 0 | 0 | -13 | 9
COc1ccc(Nc2nc(N3CCN(c4ccccc4OC)CC3)nc3[nH]ncc23)cc1 | 2 | 0 | -3 | 2
COc1cccc(NC(=O)C2C3C=CC4(O3)C2C(=O)N(CCN2CCCCC2)C4C(=O)NC2CCCCC2)c1 (stereo not drawn) | 1 | 0 | 9 | -3
CCN=C1SC(C(=O)Nc2ccc(F)cc2)CC(=O)N1CC (stereo not drawn) | 0 | 0 | 12 | -5
Cc1nc(C)n(-c2ccc(Nc3cc(-c4nn(-c5ccccc5C#N)cc4-c4ccccc4)ccn3)cc2)n1 | -2 | 0 | 19 | 33*
CCOC(=O)c1c(NC(=O)c2sc3ccccc3c2Cl)sc2c1CCCC2 | 0 | 0 | 1 | 8
COc1cc(/C(C)=N/NC(=O)c2n[nH]c3c2CCC3)ccc1O | 1 | 0 | 1 | 35*
COc1ccccc1Cc1noc(-c2ccc(I)cc2)n1 | -1 | 0 | -26 | -9
COc1ccc(C2CC(=O)C3=C(C2)NC(C)=C(C(=O)OC2CCCCC2)C3c2cccc([N+](=O)[O-])c2)cc1OC (stereo not drawn) | -1 | 0 | 11 | 35*
CC(=O)N1CCC(N(C(=O)CCC(=O)O)C2CC2)CC1 | 0 | 4.6* | 14 | -5
c1ccc2sc(N3CCN(c4nc5cc6c(cc5s4)OCCO6)CC3)nc2c1 | 0 | 0 | 8 | 1
CCC(=O)NC(c1ccccc1OC)c1ccc2cccnc2c1O (stereo not drawn) | 1 | -2 | 43 | 44*
O=C(Cc1csc(N2CCOCC2)n1)N/N=C/c1ccc(O)c(O)c1O | 0 | -1 | 66* | 4
CC(=O)Nc1ccc(Nc2cc(C(F)(F)F)nc3ncnn23)cc1 | -7 | 0 | -4 | -48
CCCCC[C@@H](O)CC[C@H]1[C@H](O)CC(=O)[C@@H]1CCCCCCC(=O)O | 2 | . | 22 | .
COc1ccccc1-n1c(SCC(=O)Nc2nc(C)cs2)nnc1-c1ccccn1 | -1 | 0 | -3 | 23
COc1ccc(CCNc2ncnc3c2nc(N2CCOCC2)n3C(C)C)cc1 | 1 | 0 | 3 | -13
COc1ccc(S(=O)(=O)Oc2cc(C=O)ccc2OC)cc1 | 0 | 0 | 9 | 50*
Cc1cc(C)nc(/N=C(\N)Nc2ccc([N+](=O)[O-])cc2C)n1 | 2 | 0 | 0 | -1
COc1ccc(Nc2cc(C)c3c(O)cccc3n2)cc1 | -1 | 0 | 12 | 38*
CCC(C)(C)NC(=O)C1CCN(c2nc3ccccc3s2)CC1 | 0 | 0 | 2 | -64
O=c1c(Nc2cccc(Cl)c2)c(-c2ccccc2)c1=O | -1 | 0 | 9 | 1
Cc1ncoc1C(=O)N1CCc2c(cnc(C)c2CNC(=O)/C=C/c2cccs2)C1 | -1 | 0 | 18 | 2
SMILES | GPR151 activ | FBW7 act | MITF inh | TEAD-YAP inh
COc1ccccc1N1CCN(C(=O)c2ncoc2-c2ccccc2C(F)(F)F)CC1 | 0 | 0 | -17 | 51*
COc1cc(NC(=O)c2ccc3nc(-c4ccc(N5CCN(C)CC5)cc4)sc3c2)cc(OC)c1OC | -2 | 0 | 11 | 62*
OC1CCN(c2cc(F)cc(-c3ccnc(Nc4ccc(-n5cnc(-c6ccccn6)n5)cc4)n3)c2)CC1 | 1 | 0 | 3 | 85*
CCC(Sc1ccccc1C(=O)O)C(=O)O (stereo not drawn) | 0 | 0 | 11 | 11
Cc1cc(=O)[nH]c2nnc(SCC(=O)Nc3ccc(F)cc3)n12 | -1 | 0 | -7 | -8
CC(C)CN(CCCNC(=O)C1CC(=O)N(C2CCCC2)C1)CC(C)C (stereo not drawn) | 0 | 0 | 10 | 0
CCOC(=O)c1c(N)sc(C(=O)Nc2cccc(Cl)c2)c1C | -8 | 0 | 1 | 50*
O=[N+]([O-])c1cccc(CN2CCCCCCC2)c1 | -1 | 0 | 42 | -13
COc1ccccc1NC(=O)CSc1nc2ccc(NC(=O)CSc3ccccn3)cc2s1 | 0 | 0 | 19 | 10
Cc1cc(NC(=O)c2ccc3c(c2)OCO3)no1 | -5 | 0 | 1 | -12
CCOc1ccc2nc(NC(=O)C(C)(C)C)sc2c1 | 0 | 0 | 8 | 63*
O=C(Nc1ccc2ncsc2c1)c1ccc2c(c1)OCCO2 | -8 | 0 | 3 | 86*
Cc1ccc(NCc2nc3ccccc3n2C)cc1 | -5 | 0 | 23 | 35*
C=CCOc1ccccc1/C=C1/SC(=S)NC1=O | 0 | 0 | 20 | 13
S=C(NCc1ccccc1)N/N=C/c1ccccn1 | -1 | 0 | 52* | 89*
COc1cccc(C2=CC(c3cc(OC)c(OC)c(OC)c3)n3nnnc3N2)c1 (stereo not drawn) | -1 | 0 | 7 | 57*
CCOC(=O)C1=CN(Cc2ccc(F)cc2)C=C(C(=O)OCC)C1c1ccc(SC)cc1 | -1 | 1.9* | -8 | -7
Fc1ccc(-c2csc3ncnc(NC4CC4)c23)cc1 | 2 | 0 | 11 | 18
CC1=NN(c2cccc(F)c2)C(=O)C1 | -1 | -1 | -9 | 3
CCOC(=O)c1ccc(NC(=O)/C(C#N)=C/c2ccc(C3CC3C)o2)cc1 (stereo not drawn) | 1 | 0 | 13 | 41*
COc1ccc(CCNc2ncnc3c2nc(-c2ccc(N4CCOCC4)nc2)n3C(C)C)cc1 | 1 | 0 | -2 | 59*
Cc1cc(S(=O)(=O)N(Cc2ccccc2)Cc2ccccc2)ccc1-n1cnnn1 | -1 | 0 | 19 | -3
CC(C)c1ccc(NC(=O)CSc2nc3[nH]ncc3c(=O)n2-c2cccc(Cl)c2Cl)cc1 | 1 | 0 | -4 | 16
c1ccc(CCNc2ncnc3ccccc23)cc1 | 0 | 0 | 3 | 24
CCCC(=O)Nc1cccc(NC(=O)c2cc([N+](=O)[O-])ccc2Br)c1 | 2 | 0 | 9 | 20
SMILES | GPR151 activ | FBW7 act | MITF inh | TEAD-YAP inh
NC(=O)c1cc(N2CCN(Cc3ccc4c(c3)OCO4)CC2)nc2ccccc12 | -1 | 0 | -3 | 4
CCCCNCCCOc1cc(C)ccc1Cl | -1 | 0 | -2 | -14
COC(=O)CCN1CCCCSC1=Nc1ccccc1 | -1 | 1 | 5 | 6
CCCCOC(=O)C1=C(C)NC2=C(C(=O)CC(C)(C)C2)C1c1cccc(F)c1 (stereo not drawn) | 0 | 0 | -2 | 9
O=C1N=C(N2CCCC(CO)C2)S/C1=C/c1cccc2ccccc12 (stereo not drawn) | -2 | 0 | 2 | 61*
FC(F)(F)c1cccc(-c2cnc3ccc(NCCc4cccnc4)nn23)c1 | 1 | 1 | 21 | 37*
Cc1cc2c(cc1C)C(c1ccccc1C)CC(=O)N2 (stereo not drawn) | 0 | 0 | 5 | 6
Cc1ccccc1NC(=O)CSC1=C(C#N)C(c2ccco2)C2=C(CCCC2=O)N1 (stereo not drawn) | 0 | 0 | 13 | 45*
O=C(CSc1nc2ccccc2s1)N=C1NC(=O)CS1 | -1 | 0 | -3 | 0
COc1ccc(C(NC(C)=O)c2ccc3cccnc3c2O)cc1OC (stereo not drawn) | 0 | -1 | 66* | 83*
COc1ccc(-c2nc3ncnc(Nc4cc(OC)c(OC)c(OC)c4)c3[nH]2)cn1 | -1 | 1 | 19 | 46*
O=[N+]([O-])c1cccc(N/N=C/c2ccc([N+](=O)[O-])s2)c1 | -1 | 0 | 0 | 39*
Cc1cc(C)c(NC(=O)C2CCN(c3cc(C)nc4ncnn34)CC2)c(C)c1 | -1 | 0 | -5 | -2
c1ccc(CNc2nc(Nc3cccnc3)nc3nc[nH]c23)cc1 | 3 | 0 | -9 | 15
